# Hits are enriched below; roughly 1.7% of the tested compounds scored in any of these assays.
# GLP1R inv ag – acts as inverse agonist at human GLP-1 receptor; P43220; HEK293 GLP-1R CRE-luciferase, luminescence, 24 h; GLP-1R form is constitutively active; Potency, µM (doses to about 38.3 µM), inactives show at the highest dose activity change, negative = inhibition, hits mostly inhibitors; actives 1.6% (n = 410,000); AID 624417; note: % is set by controls: 0 for no effect and ±100 for the full control effect; nearly all actives have a fitted effect of over 55% in size
# Target sequence (P43220 whole entry, looked up): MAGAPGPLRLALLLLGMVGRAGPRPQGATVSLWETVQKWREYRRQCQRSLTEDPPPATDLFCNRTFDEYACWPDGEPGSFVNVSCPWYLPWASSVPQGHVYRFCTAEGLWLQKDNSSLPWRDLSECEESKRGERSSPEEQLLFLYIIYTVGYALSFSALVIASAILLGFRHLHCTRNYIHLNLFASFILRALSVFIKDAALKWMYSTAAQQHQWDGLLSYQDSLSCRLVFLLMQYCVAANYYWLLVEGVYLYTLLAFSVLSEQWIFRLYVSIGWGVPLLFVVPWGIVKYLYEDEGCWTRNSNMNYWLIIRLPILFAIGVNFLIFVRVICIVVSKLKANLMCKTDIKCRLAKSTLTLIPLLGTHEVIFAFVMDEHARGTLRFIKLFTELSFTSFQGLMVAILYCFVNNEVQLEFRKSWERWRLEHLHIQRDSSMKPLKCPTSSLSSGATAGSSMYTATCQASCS
#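 Constitutively active GLP-1R drives a cAMP-responsive luciferase in stably transfected HEK293 cells; test compounds are added after overnight (12 h) attachment and left 24 hr, and signal loss in luminescence marks inhibition.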
# PTHR1 ag – PTHR1 (human) receptor agonism | actives 0.075% (n = 410,000) | Potency, µM (highest dose often 115 µM), for inactives: top-dose activation, usual class: activators | HEK293 GP2 PTHR1 cells, GloSensor cAMP luminescence, 1 h | Q03431 | AID 743266; note: nearly all actives have a fitted effect of over 55% in size
#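 HEK-293-derived GP2 cells expressing PTHR1 and a GloSensor cAMP reporter, 3,000/well, plated overnight, given luciferin plus IBMX (each 0.5 mM as added) for 1 h at 37 °C, then compound for 1 h at 37 °C. Luminescence was read after 15 min at room temperature.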
# GLP1R ag – activates the human GLP-1 receptor; P43220; Potency, µM (titrated, usually from 45.6 µM), for the others: top-dose activation, hits mostly activators; actives 0.007% (n = 380,000); HEK293 GLP-1R CRE-luciferase, luminescence, 4-6 h; cells express a hypersensitive GLP-1R form; note: % of control where 0% means no effect
# HEK293 tox – cytotoxicity in counter-screen for GLP-1R inverse agonists; Potency, µM (top dose mostly 38.3 µM), inactives show top-dose activity change, negative = inhibition, most hits filed as inhibitors; AID 624418; actives 0.13% (n = 410,000); HEK293 cAMP-luciferase reporter cells, luminescence, 24 h;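 note: loss of luciferase light is scored as toxicity; % is set by controls: 0 for no effect and ±100 for the full control effect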
#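 Seeding density was 200 cells/uL; after overnight-length (12 h) culture, 23 nL compounds went on for 24 h at 37 °C. Readout used a luciferase detection reagent, luminescence taken after 12 min at room temperature.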
# Starred values were filed as active, the others as inactive; i = inactive; ? = inconclusive; . = no result given; [ ] = another dose, or the depositor's remark. Calls come from the whole dose curve; as a rule, active = well fitted curve in the direction sought with a large enough effect; inconclusive = small, poorly fitted or top-dose-only effect, or another doubt; inactive = no such curve, though single readings can be large; an effect the other way counts as inactive or inconclusive. Potency is the fitted concentration of half-maximal effect.
SMILES,GLP1R inv ag,PTHR1 ag,GLP1R ag,HEK293 tox
CN(Cc1ccccc1)C(=O)C1CCN(Cc2cc3ccccc3n2Cc2ccccc2)CC1,10µM*,-4%,.,0%
CNc1nc(N)c(C(=O)C23CC4CC(CC(C4)C2)C3)s1,5.6µM*,i,6%,-27%
O=c1c2c(nc(NCCO)n1CC1CCCCC1)-c1ccccc1CC21CCCC1,4µM*,i,1%,?
COc1cccc(NC(=S)/C(=C(\[O-])c2ccc([N+](=O)[O-])cc2)[n+]2ccccc2)c1,4%,-13%,-3%,-2%
COc1cc(C(=O)NCC(c2cccs2)N2CCOCC2)cc(Br)c1OCc1ccccc1 (configuration not stated),6.3µM*,i,7%,-20%
CCCCN=C(NNc1ccc(Br)cc1)C(=O)OCC,?,i,2%,-20%
O=C(OCc1ccccc1)/C(=C/c1cccc(Br)c1)NC(=O)c1ccco1,10µM*,-37%,-3%,12%
COc1cccc(NC(=O)CN(C)C(=O)/C=C/c2cn(-c3ccccc3)nc2-c2ccc(C)cc2)c1,2µM*,i,-7%,6%
CN(C)CCNc1ncnc2c1ncn2[C@H]1CN(Cc2ccc(Cl)cc2)C[C@@H](CO)O1,7%,-5%,-3%,-10%
COc1ccc(S(=O)(=O)N(CC(=O)Nc2cccc(C(F)(F)F)c2)c2ccc(C)cc2)cc1,10µM*,-24%,-4%,-3%
CN(C)c1ccc(N=Nc2nccs2)cc1,?,-38%,-2%,11µM*
O=C(Cc1ccc(S(=O)(=O)N2CCOCC2)s1)Oc1ccc(F)cc1,-35%,-3%,0%,0%
Fc1ccc(-c2nnc(NC3=NCCCCC3)o2)cc1,1µM*,-10%,-60%,0%
COc1cc2c(cc1OC)C(c1cc(OC)c(OC)c(OC)c1)C1(O)C(=O)OCC1(O)C2 (configuration not stated),-10%,i,14%,?
COCCNC(=S)N/N=C(\C)CCc1ccc2c(c1)OCO2,?,-8%,46%,?
c1ccc2c(c1)CC/C2=N/Nc1nc2ccccc2[nH]1,?,i,0%,3.5µM*
CC(C(=O)NCCCc1ccccc1)n1cccc1C(=O)c1ccccc1 (configuration not stated),11µM*,-15%,13%,-8%
COc1ccc(-n2c(C)cc(-c3csc(NC(=O)c4ccc(S(=O)(=O)N(C)C)cc4)n3)c2C)cc1,29%,-17%,0%,-5%
COc1ccc(/C=C2\SC(=S)N(CCC(=O)NCCCn3ccnc3)C2=O)cc1,?,-12%,-4%,-6%
O=C(Nc1ccccc1Sc1ccccc1)c1ccc(F)cc1,5µM*,-15%,20%,27%
COC(=O)C1=C(C(=O)OC)[C@@H]2N(C)c3ccccc3[C@@]23C[C@@H](CO)N=C3N1,17%,-22%,0%,6%
COc1ccccc1NC(=O)c1c(Nc2ccccc2C)sc(C(=O)Nc2cccc(Cl)c2)c1N,4.5µM*,-8%,-19%,?
Cc1cc2n(c(=O)c1C#N)CCCN2c1ccccc1,-2%,-5%[57.5 µM],0%,3%
Fc1ccc(C(c2ccc(F)cc2)N2CCN(CC=Cc3ccccc3)CC2)cc1,.,.,-5%,.
O=C(NCC(c1ccco1)N1CCN(c2ccc(F)cc2)CC1)OCc1ccccc1 (configuration not stated),3.5µM*,-77%,-1%,14%
SMILES,GLP1R inv ag,PTHR1 ag,GLP1R ag,HEK293 tox
CCN(CC)C(=O)c1cc(C(C)(C)C)c(O)c(C(C)(C)C)c1,3%,-23%,3%,17%
CCOc1ccc(NC(=O)c2cnccn2)cc1,?,i,-1%,-12%
COc1ccc(C(C(=O)NC(C)(C)C)n2c(=O)c(-c3cc4ccccc4[nH]3)nc3ccccc32)cc1 (configuration not stated),10µM*,-11%,.,i
S=C(NCc1cccs1)Nc1cc(Cl)cc(Cl)c1,8.9µM*,-16%,1%,?
O=C(c1cccc(Br)c1)c1cn(-c2ccccc2)nc1C(=O)c1ccccc1,3.5µM*,i,0%,7%
CCOC(=O)c1c(-c2ccccc2)oc2ccc(NS(=O)(=O)c3cc(C)c(C)cc3C)cc12,4.5µM*,i,.,8%
COC(=O)c1ccc(C(=O)OC)c(NC(=O)CCC(=O)O)c1,4%,i,-4%,0%
CCSc1nnc(-c2cnn(-c3ccccc3)c2-n2cccc2)n1C,-26%,i,-13%,-3%
COC(=O)CNC(c1ccccc1)c1cc(Cl)ccc1NC(=O)c1cccc(Cl)c1 (configuration not stated),10µM*,-11%,-18%,-9%
CNc1ccccc1C(C)(C)c1cc(-c2ccco2)n[nH]1,7.9µM*,-19%[57.5 µM],2%,1%
CNC(=O)C1(c2ccccc2)CCCCC1,40%,i,-8%,12%
C/C(=N\NC(=O)c1ccccc1)c1ccccc1F,22%,i,4%,13%
CCOc1cccc(C(=O)Nc2ccc(S(=O)(=O)N(Cc3ccccc3)c3ccccc3)cc2)c1,3.2µM*,-16%,.,2%
O=C(Nc1ccccc1Cc1ccccc1)c1oc2ccccc2c1COc1ccccc1,4.5µM*,-29%,-5%,78%
Oc1ccccc1N1CCN(c2ncnc3scc(-c4ccc(F)cc4)c23)CC1,?,-13%,9%,-8%
Cc1ccc(CSC2=NC(C)(C)Nc3ccccc32)c(C)c1,10µM*,i,.,0%
CCc1ccc(NC(=O)c2c(Cl)nc(C)c(Cl)c2C)cc1,4µM*,-19%,8%,-5%
O=C(Nc1cc(Cl)cc(Cl)c1)c1cccc(OC(F)F)c1,13µM*,-31%,-4%,-26%
CCN(CC(=O)NCc1cccs1)S(=O)(=O)c1ccccc1Cl,-4%,-28%,-3%,9%
COC(=O)CNC(c1ccccc1)c1cc(Br)ccc1NC(=O)c1ccccc1 (configuration not stated),?,i,.,12%
CCOC(=O)C(=CNc1ccc(-c2ccco2)c(Cl)c1)C(=O)OCC,0%,1%,1%,9%
COc1ccc(C(OCC(O)CNCCc2ccccc2)c2ccc(OC)cc2)cc1 (configuration not stated),?,i,7%,?
CC(C(=O)N(C)C1CCCCC1)N1CCC(C(N)=O)CC1 (configuration not stated),-14%,-11%,6%,6%
CCCOc1ccc(C(=O)Nc2nonc2-c2ccc(OCC)cc2)cc1,2%,i,.,7%
CCOc1ccc(OCC)c(NC(=O)CN2CCN(c3cccc(C)c3)CC2)c1,?,17%[57.5 µM],24%,8%
O=C(OCC(=O)N(CCc1ccccc1)Cc1ccccc1)c1ccccc1NCCO,10µM*,-6%,6%,-13%

# Screening data from PubChem.
